These results are taken from PMC12136788.

The full ranking holds about 24,000 sequences; the median of “enrichment r” is about 0.99, and the highest 2% start at about 3.7. A selection follows.

First the molecules themselves.
B1: chr11:106117246:106117247:-_ENSMUSG00000020706_ENSMUST00000021048|mus_mus|motif|central (ssRNA)
RNA: GGGAGUUCUACAGUCCGACGAUCGCAGGCCUUACAAGUUAAAAGUAGAGGCUAGGAAGUAGAGUGCAAUAACUCGUAUCCGGAACGCUAGGAAGCAUCAACCAGAAGUUCUAUAUCUCUUCACAAAACUAGUGACCUCCAGUACAACAGAGGAUUGAGCAUCA
B2: chr7:20150648:20150649:-_ENSMUSG00000044709_ENSMUST00000117222|mus_mus|FALSE|FALSE (ssRNA)
RNA: GGGAGUUCUACAGUCCGACGAUCCUUGAAAGAAUAGGAAAUUAUGUCACUACAUCGAAGCAAGGCCUCGGCCUGUACACCUAUGGGAGUCUGCAGUUGGGAAACGUAGAAGUUGGCCACAUCCAGGUCUGUGGCUCCAAACUGCAACAGAGGAUUGAGCAUCA
B3: chr7:7679991:7679992:-_ENSG00000106399_ENST00000396682|hu_hu|hu_hu_hu_mus_False|18_58 (ssRNA)
RNA: GGGAGUUCUACAGUCCGACGAUCUGGGAUGAAUCUUUUCCAGCUUCCCCACGAAGCACACGGGCCGGUCGAUAUACUGAGCUAGCAUGCUGGCGUUGACGCGCGCUUUGGGGAGCUCCAUCAUGUCCUCCAUGAUUCUGCCGCCAACAGAGGAUUGAGCAUCA
B4: chrX:20248820:20248821:+_ENSMUSG00000001924_ENSMUST00000001989|mus_mus|mus_mus_mus_hu_True|48_58 (ssRNA)
RNA: GGGAGUUCUACAGUCCGACGAUCGGCGAAGUCCGUCACCACAAAGUCAGGUUCUGCCAGUGAGGCCACCAAGGAUUUAAAACUAAUCUUUUUCGGUACUUUGACCUGACUGACGAUGCCUCCACGGAUGUAGUCGGAGAAGUUCAACAGAGGAUUGAGCAUCA
B5: chr9:95013113:95013114:-_ENSG00000196305_ENST00000443024|hu_hu|hu_hu_hu_mus_False|78_78 (ssRNA)
RNA: GGGAGUUCUACAGUCCGACGAUCCUCAGUCAGAAAGGGCGUGUAAGGGGCCAUCAGUCUGCAAAGAGAAAGCAGGACACUGAACAGUGUCUCCAGAGCCAUGACACAGUCUUCCACCCCACUCUCACCCUUUAACCUCCUCCUCAACAGAGGAUUGAGCAUCA
B6: chr16:45382771:45382772:-_ENSMUSG00000022661_ENSMUST00000163230|mus_mus|mus_mus_mus_hu_True|48_88 (ssRNA)
RNA: GGGAGUUCUACAGUCCGACGAUCCUGGGUCAUGUUAUAAGACAAAUGGAUAGGGAGGGCAUGCUUCUCAAAAAAUGUGAGCUAUUGACUAAGACUAACAAUAUUUAUCUAGCUAUAAAAAUAAGUUAAAUGAAUAAGUUAAGACAACAGAGGAUUGAGCAUCA

This assay deals with T1, UNK ZnF1-3 (human, UniProt Q9C0B0 31-174).
T1 sequence: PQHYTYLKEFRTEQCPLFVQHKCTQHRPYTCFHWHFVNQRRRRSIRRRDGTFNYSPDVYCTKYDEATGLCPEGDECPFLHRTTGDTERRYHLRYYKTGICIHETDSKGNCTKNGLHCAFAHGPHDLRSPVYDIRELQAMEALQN
The assay is described as follows: nsRBNS (natural sequence RNA bind-n-seq); RBNS binding buffer (assumed for nsRBNS): 25 mM Tris pH 7.5, 150 mM KCl, 3 mM MgCl2, 0.01% Triton X-100, 500 ug/ml BSA, 20 U/ml SUPERase-In, 4 C; UNK is unkempt and MSI1 is Musashi-1; names of the RNAs are library labels; protein concentration not given here; high values mean tight binding.
Molecule B1 gave a binding signal of 1.8 enrichment R.
In turn, B2 displayed a binding signal of 0.807 enrichment R.
The value for B3 was 0.939 enrichment R; that for B4 was 1.04 enrichment R.
In turn, B5 yielded a binding signal of 1.44 enrichment R.
The molecule B6 returned a binding signal of 2.26 enrichment R.
